Data from PubChem BioAssay AID2284359 (EPA ToxCast).
Records with an inconclusive call do not appear. Active and inactive are the calls of the source. How the source made its calls: active means hit-call score of the fitted dose curve at least 0.9, where 1 is the maximum; inconclusive means response in the unintended direction; inactive means score below 0.9.

Experiment: ATG_M_06_EcoTox2: Attagene TRANS-FACTORIAL EcoTox-2 HepG2 Assay for M06 Transcription Factor (Internal Marker)
Description: ATG_EcoTox2 is a cell-based, multiplexed assay created by modifying the existing Attagene TRANS-FACTORIAL system to include a panel of nuclear receptors from some or all the following species: human (Homo sapiens), african clawed frog (Xenopus laevis), rainbow trout (Oncorhynchus mykiss), japanese medaka (Oryzias latipes), and zebrafish (Danio rerio). The ECOTOX2-FACTORIAL format uses HepG2, a human liver cell line, with measurements taken at 24 hours after chemical dosing in a 24-well plate. ATG_M_06_EcoTox2 is one of 29 assay components calculated in the ATG_EcoTox2 assay. It is designed to make measurements of mRNA induction, a form of inducible reporter, as detected with fluorescence intensity signals by Reverse transcription polymerase chain reaction (RT-PCR) and Capillary electrophoresis technology.The assay endpoint ATG_M_06_EcoTox2 was analyzed in the positive analysis fitting direction relative to DMSO as the negative control and baseline of activity. Using a type of inducible reporter, measures of mRNA for gain-of-signal activity can be used to understand the background control at the transcription factor-level as they relate to the gene. Furthermore, this assay endpoint can be referred to as a secondary readout, because this assay has produced multiple assay endpoints where this one serves a background control function. To generalize the intended target to other relatable targets, this assay endpoint is annotated to the background measurement intended target family, where the subfamily is internal marker.
Human liver HepG2 cells are transiently transfected with multiple reporter transcription units (MRTUs) in 6-well plates using FuGene 6 reagent (Roche; 3 ml FuGene/1 mg DNA). The MRTU constructs are regulated by a cis-regulating element (promoter). Each RTU expresses a GAL4-UAS that regulates the transcription of a nearby target reporter gene sequence. A major difference between the CIS and TRANS system is that in CIS activities of endogenous TFs are measured, whereas the TRANS assay evaluates changes in activities of exogenous, chimeric NR-Gal4 proteins. […] At the end of 24 hour incubation, total RNA was isolated using TriZol reagent (Invitrogen). The isolated RNA is then reverse-transcribed using oligo(dT) primer and Mo-MLV reverse transcriptase (Invitrogen) with DNAse I (Ambion) treatment for 30 min. The one-tenth of the produced cDNA was amplified by PCR using Taq DNA polymerase (Invitrogen) and two reporter sequence-specific primers. […] The fragments were purified using Qiaquick PCR columns (Qiagen), analyzed on an ABI 3130xL genetic analyzer (Applied Biosystems) with peak positions identified by using a set of X-rhodamine (ROX)-labeled MapMarker1000 molecular weight standards (BioVentures). […]

Row | SMILES | outcome
1 | O=S(=O)(O)C(F)(F)C(F)(F)C(F)(F)C(F)(F)C(F)(F)C(F)(F)F | inactive
2 | CCCCOCN(C(=O)CCl)c1c(CC)cccc1CC | inactive
3 | O=C(O)C(F)(F)C(F)(F)C(F)(F)C(F)(F)C(F)(F)C(F)(F)C(F)(F)F | inactive
4 | O=P(Oc1ccccc1)(Oc1ccccc1)Oc1ccccc1 | inactive
